Most compounds without a hit are left out; they make up all but 6.8% or so of the library.
Pf Dd2 growth: blocks growth of Plasmodium falciparum Dd2 parasites. 2.3% of 94,000 active. P. falciparum Dd2 growth, SYBR Green, 72 h; stronger effect = lower value. AID 1159554. activity change, % at 10 µM; in the data active means activity change below about -80%
C diff HTS: C. difficile growth inhibition. growth activity, negative = inhibition, % at 16 µg/mL (by protocol). AID 1259249. 0.25% of 86,000 active. Clostridium difficile clinical isolate growth, OD600, 24 h; stronger effect = lower value;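 active means mean growth activity at or below -80% and every replicate also at or below -80%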;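 further: 0% = DMSO wells and -100% = levofloxacin 16 µg/mL wells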
T cruzi growth-1: blocks T. cruzi growth in NIH3T3 culture | inhibition, % at 8.34 µM | 5.9% of 77,000 active | T. cruzi beta-gal in NIH3T3, GalScreen luminescence, 90 h | AID 624255;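 active means mean inhibition above about 93%, with at least 55% of replicates each passing it, limit read from the data, passing the limit was not always enough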
T cruzi growth-2: blocks T. cruzi growth in NIH3T3 host cells | shares compounds with T cruzi growth-1 | T. cruzi beta-gal in NIH3T3, GalScreen luminescence, 90 h | inhibition, % at 8.35 µM | 72% of 5,600 active | AID 651739;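 active means mean replicate inhibition above about 95% and at least 55% of replicates individually reaching it, limit read from the data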
T cruzi growth-3: blocks T. cruzi growth in NIH3T3 host cells | shares compounds with T cruzi growth-1 | T. cruzi beta-gal in NIH3T3, GalScreen luminescence, 90 h | inhibition, % at 2.09 µM | 21% of 5,600 active;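 active means mean inhibition above about 95%, with at least 55% of replicates also reaching it, limit read from the data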;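 further: plate controls were neutral control median for no effect and positive control median for full effect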
NIH3T3 tox: NIH/3T3 (mouse) viability loss. 14% of 5,600 active. shares compounds with T cruzi growth-1. cytotoxicity (signal decrease), % at 8.35 µM. AID 651742. NIH/3T3 viability, CellTiter-Glo ATP luminescence, 90 h;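 active means mean signal decrease across replicates above about 35% based on untreated-well scatter, with enough replicates individually passing, limit read from the data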;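 further: 0% = median of neutral control wells and 100% = median of positive control wells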
NIH3T3 tox 2: cytotoxicity in mouse NIH/3T3 fibroblasts | 56% of 5,600 active | shares compounds with T cruzi growth-1 | AID 651744 | NIH/3T3 viability, CellTiter-Glo ATP luminescence, 90 h | inhibition, % at 24.9 µM;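 active means mean loss of cell viability signal at or above a set limit, and enough replicates individually reaching it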;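 further: 0% = median of neutral control wells and 100% = median of positive control wells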
Numbers without * were called inactive; ? = inconclusive; nt = no result shown; + = active, no number.

SMILES | Pf Dd2 growth | C diff HTS | T cruzi growth-1 | T cruzi growth-2 | T cruzi growth-3 | NIH3T3 tox | NIH3T3 tox 2
Cc1ccc(S(=O)(=O)N(C)C[C@H]2Oc3ccc(NC(=O)Cn4cnnn4)cc3CC(=O)N([C@@H](C)CO)C[C@H]2C)cc1 | 13 | 9 | 10 | nt | nt | nt | nt
COc1cccc(S(=O)(=O)Nc2ccc3c(c2)[C@H]2C[C@H](CC(=O)NCc4ccc(Cl)cc4)O[C@@H](CO)[C@H]2O3)c1 | -3 | nt | 146* | 108* | 36 | -2 | 8
CO[C@H]1CN(C)C(=O)c2cc(NC(=O)Nc3ccccc3)ccc2OC[C@@H](C)N(C(=O)CC2CC2)C[C@H]1C | -13 | nt | 2 | nt | nt | nt | nt
O=C(C[C@@H]1CC[C@@H](NC(=O)CC2CC2)[C@H](CO)O1)NCc1ccc(Cl)cc1 | -39 | nt | -45 | nt | nt | nt | nt
CCC(=O)N1C[C@@H](C)[C@H](OC)CN(C)C(=O)c2ccc(NS(C)(=O)=O)cc2OC[C@H]1C | nt | -2 | 12 | nt | nt | nt | nt
CCN1CC(=O)N2[C@H](CO)[C@@H](c3ccc(Br)cc3)[C@H]2C1 | 42 | -2 | nt | nt | nt | nt | nt
C[C@@H]1CN([C@@H](C)CO)C(=O)c2cc(C#CCN(C)C)cnc2O[C@@H]1CN(C)S(=O)(=O)c1ccccc1 | 25 | -2 | 41 | nt | nt | nt | nt
COc1ccc(NC(=O)Nc2ccc3c(c2)C(=O)N([C@H](C)CO)C[C@@H](C)[C@H](CN(C)C(=O)Nc2ccc4c(c2)OCO4)OCCCC[C@@H](C)O3)cc1 | -42 | 5 | 117* | 111* | 64 | 9 | 17
C[C@H]1CN([C@@H](C)CO)S(=O)(=O)c2ccc(-c3ccccc3F)cc2O[C@@H]1CN(C)C(=O)C1CC1 | -36 | -18 | 50 | nt | nt | nt | nt
C[C@H]1CN([C@@H](C)CO)C(=O)Cc2cc(NC(=O)CCN3CCOCC3)ccc2O[C@H]1CN(C)CC1CC1 | -36 | -1 | -16 | nt | nt | nt | nt
N#C[C@@H]1[C@H](c2ccc(C#Cc3ccccc3F)cc2)[C@H](CO)N1C(=O)C1CC1 | -53 | 0 | 100* | 102* | 110* | 23 | 44*
COc1ccc(-c2cnc3c(c2)C(=O)N([C@@H](C)CO)C[C@H](C)[C@@H](CN(C)S(=O)(=O)c2ccc(OC)cc2)O3)cc1 | -37 | nt | 105* | 104* | 58 | 9 | ?
C[C@@H]1CCCCO[C@@H](CN(C)Cc2ccc3c(c2)OCO3)[C@@H](C)CN([C@H](C)CO)C(=O)c2cc(NC(=O)Nc3ccccc3)ccc2O1 | 18 | 25 | ? | 112* | 79 | 20 | 18
CCC(=O)N(C)C[C@H]1Oc2ncc(C#Cc3ccccc3)cc2C(=O)N([C@H](C)CO)C[C@H]1C | 22 | -2 | 25 | nt | nt | nt | nt
C[C@H]1CN([C@@H](C)CO)C(=O)c2cccc(NC(=O)C3CC3)c2O[C@H]1CN(C)S(=O)(=O)c1ccc(Cl)cc1 | -13 | -3 | 18 | nt | nt | nt | nt
COC(=O)c1cn(CCCNC(=O)Nc2ccccc2)nn1 | nt | -9 | nt | nt | nt | nt | nt
C[C@H](CO)N1C[C@H](C)[C@@H](CN(C)C)Oc2cc(-c3ccccc3F)ccc2S1(=O)=O | 1 | -3 | 90 | nt | nt | nt | nt
O=C(C[C@H]1CC[C@@H]2[C@H](COC[C@@H](O)CN2C(=O)Nc2ccc(Cl)c(Cl)c2)O1)NCc1ccccc1 | 3 | nt | -36 | nt | nt | nt | nt
O=C(C[C@@H]1CC[C@H]2[C@@H](COC[C@H](O)CN2S(=O)(=O)c2ccc(Cl)cc2)O1)NCc1ccc(Cl)c(Cl)c1 | -7 | nt | 59 | nt | nt | nt | nt
COc1ccc(C#Cc2ccc3c(c2)O[C@@H](CN(C)C(=O)NC2CCCCC2)[C@H](C)CN([C@@H](C)CO)S3(=O)=O)cc1 | -67 | -10 | ? | 100* | 99* | -30 | -3
CN(C)C(=O)c1ccc(-c2ccc3c(c2)[C@@H]2[C@@H](CCN2C(=O)Cc2ccccn2)[C@H](CO)N3C)cc1 | -67 | 3 | 104* | 104* | 62 | -23 | 5
C[C@@H]1CN([C@@H](C)CO)C(=O)c2cc(NS(=O)(=O)c3cccs3)ccc2O[C@@H](C)CCCCO[C@@H]1CN(C)Cc1ccc(C(F)(F)F)cc1 | -67 | 0 | ? | 102* | 118* | -24 | 63*
Cc1cccc(S(=O)(=O)N2CCCCN3[C@@H](CO)[C@@H](c4ccc(-c5cccnc5)cc4)[C@@H]3C2)c1 | -57 | -10 | 55 | nt | nt | nt | nt
O=C(C1CCC1)N1CCCCN2[C@@H](CO)[C@@H](c3ccc(-c4cccc(F)c4)cc3)[C@@H]2C1 | -3 | -2 | 92 | nt | nt | nt | nt
CC=Cc1ccc2n(c1=O)C[C@H]1[C@H](CO)[C@@H](C(=O)NCCCN(C)C)[C@@H]2N1C(=O)c1ccccc1F (mixture of isomers) | nt | -1 | + | ? | -5 | 9 | -3
SMILES | Pf Dd2 growth | C diff HTS | T cruzi growth-1 | T cruzi growth-2 | T cruzi growth-3 | NIH3T3 tox | NIH3T3 tox 2
C[C@@H]1CCCCO[C@@H](CN(C)Cc2ccncc2)[C@@H](C)CN([C@@H](C)CO)C(=O)c2cc(NC(=O)NC3CCCCC3)ccc2O1 | -5 | 15 | 103* | 35 | 1 | -31 | 3
C[C@H]1CN([C@@H](C)CO)C(=O)CCCn2cc(nn2)CO[C@H]1CN(C)Cc1ccc(Oc2ccccc2)cc1 | -42 | 0 | -52 | nt | nt | nt | nt
COc1ccc(S(=O)(=O)N(C)C[C@H]2OCCCC[C@H](C)Oc3ccc(NS(=O)(=O)c4ccccc4)cc3C(=O)N([C@H](C)CO)C[C@H]2C)cc1 | nt | 5 | 93 | nt | nt | nt | nt
O=C(C[C@H]1C[C@H]2c3cc(NC(=O)C4CCOCC4)ccc3O[C@H]2[C@H](CO)O1)NCc1ccc(Cl)cc1 | 4 | 3 | 47 | nt | nt | nt | nt
C[C@H]1CN([C@@H](C)CO)C(=O)c2cc(NC(=O)c3ccncc3)ccc2O[C@@H]1CN(C)Cc1ccc(C(F)(F)F)cc1 | 7 | 0 | 75 | nt | nt | nt | nt
C[C@H](CO)N1C[C@H](C)[C@H](CN(C)Cc2ccc(Oc3ccccc3)cc2)Oc2c(NC(=O)Nc3ccc(C(F)(F)F)cc3)cccc2C1=O | -50 | 22 | 122* | 103* | 108* | 8 | 106*
CN(C)CCCNC(=O)C[C@@H]1CC[C@H]2[C@@H](COc3ccc(NC(=O)NC4CCCC4)cc3C(=O)N2C)O1 | 8 | -4 | 10 | nt | nt | nt | nt
COc1cccc(-c2ccc3c(c2)O[C@H](CN(C)C(=O)c2ccccc2F)[C@H](C)CN([C@@H](C)CO)S3(=O)=O)c1 | -58 | 14 | nt | nt | nt | nt | nt
COc1ccc(NC(=O)N(C)C[C@@H]2OCCCC[C@H](C)Oc3ccc(NS(=O)(=O)c4ccc(Cl)cc4)cc3C(=O)N([C@H](C)CO)C[C@@H]2C)cc1 | -14 | 4 | 49 | nt | nt | nt | nt
C[C@@H]1CN([C@@H](C)CO)C(=O)c2cccc(NC(=O)c3ccncc3)c2O[C@@H]1CN(C)Cc1ccc2c(c1)OCO2 | -5 | 1 | 68 | nt | nt | nt | nt

High-throughput results as filed in PubChem.
